In the supplement of paper PMC10849652:
Targets with a hit are over-represented here; the source holds about 8,800 in all. About 0.5% of all pairs of compound and target were hits. Values without a mark were called inactive.

How the values were obtained:
Assay in all cases: log2 fold change, soluble protein after heating vs DMSO (PISA); higher = thermal stabilisation; K562 lysate, 10 uM; active = over 0.2 and 3.5 SD of the protein, either way, in both replicates (recomputed)
[1] = compound: NCC(=O)Nc1ccc(-n2nc(C(F)(F)F)cc2-c2ccc3c(ccc4ccccc43)c2)cc1
Method in brief: (§1)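 The values are log-two fold changes in thermal stability compared with solvent controls and come from duplicates. They were obtained by TMTpro 16plex LC-MS/MS, with channel sums equalised, on the supernatant after 21,000xg for 90 min. That supernatant came from crude K562 extract at 1 mg/mL protein treated with 10 μM compound for 30 min, heated for 3 min across 48°C-58°C, pooled and brought to 0.5% NP-40 at 4°C.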

[2] = compound: O=C(CCCCCCC(=O)Nc1ccccc1)NO [vorinostat]
Method in brief: as §1

[3] = compound: O=C(O)c1ccc2c(c1)nc(Nc1cccc(Cl)c1)c1ccncc12 [silmitasertib]
Method in brief: as §1

[4] = compound: O=C1NC(=O)C(c2cnc3ccccn23)=C1c1cn2c3c(cc(F)cc13)CN(C(=O)N1CCCCC1)CC2
Method in brief: as §1

[5] = compound: c1cn2cc(-c3ccc4cn[nH]c4c3)nc(Nc3ccc(N4CCOCC4)cc3)c2n1 [entospletinib]
Method in brief: as §1

UniProt Q8WVT3, sequence (Q8WVT3 whole entry, looked up): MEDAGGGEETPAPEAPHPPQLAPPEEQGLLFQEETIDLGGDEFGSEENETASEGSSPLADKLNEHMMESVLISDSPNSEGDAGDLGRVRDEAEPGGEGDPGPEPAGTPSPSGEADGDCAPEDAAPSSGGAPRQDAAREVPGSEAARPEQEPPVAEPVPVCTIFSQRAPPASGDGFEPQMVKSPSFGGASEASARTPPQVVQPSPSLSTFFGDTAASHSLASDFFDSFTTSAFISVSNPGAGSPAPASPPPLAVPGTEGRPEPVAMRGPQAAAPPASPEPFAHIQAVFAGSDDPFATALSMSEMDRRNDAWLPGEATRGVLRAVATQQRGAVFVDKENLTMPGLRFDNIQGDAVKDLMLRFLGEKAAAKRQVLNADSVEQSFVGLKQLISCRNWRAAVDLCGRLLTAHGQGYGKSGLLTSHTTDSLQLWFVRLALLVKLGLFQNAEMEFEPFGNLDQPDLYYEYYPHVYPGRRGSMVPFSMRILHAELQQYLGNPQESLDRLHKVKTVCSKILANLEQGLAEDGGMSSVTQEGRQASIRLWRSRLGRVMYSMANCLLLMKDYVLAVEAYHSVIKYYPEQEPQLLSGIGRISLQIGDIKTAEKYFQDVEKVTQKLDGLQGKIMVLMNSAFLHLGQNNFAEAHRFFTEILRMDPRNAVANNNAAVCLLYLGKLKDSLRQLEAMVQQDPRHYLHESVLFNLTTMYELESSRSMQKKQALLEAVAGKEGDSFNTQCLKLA
UniProt P43897, sequence (P43897 whole entry, looked up): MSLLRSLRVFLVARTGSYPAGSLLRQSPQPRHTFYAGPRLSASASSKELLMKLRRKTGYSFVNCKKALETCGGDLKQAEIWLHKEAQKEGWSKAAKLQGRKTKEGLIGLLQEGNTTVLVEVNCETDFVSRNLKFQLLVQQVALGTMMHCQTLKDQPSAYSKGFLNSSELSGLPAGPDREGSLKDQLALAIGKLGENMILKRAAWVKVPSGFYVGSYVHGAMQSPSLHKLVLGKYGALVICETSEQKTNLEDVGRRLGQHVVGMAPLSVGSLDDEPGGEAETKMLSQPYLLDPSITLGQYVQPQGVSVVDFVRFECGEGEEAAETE
UniProt P15923, sequence (P15923 whole entry, looked up): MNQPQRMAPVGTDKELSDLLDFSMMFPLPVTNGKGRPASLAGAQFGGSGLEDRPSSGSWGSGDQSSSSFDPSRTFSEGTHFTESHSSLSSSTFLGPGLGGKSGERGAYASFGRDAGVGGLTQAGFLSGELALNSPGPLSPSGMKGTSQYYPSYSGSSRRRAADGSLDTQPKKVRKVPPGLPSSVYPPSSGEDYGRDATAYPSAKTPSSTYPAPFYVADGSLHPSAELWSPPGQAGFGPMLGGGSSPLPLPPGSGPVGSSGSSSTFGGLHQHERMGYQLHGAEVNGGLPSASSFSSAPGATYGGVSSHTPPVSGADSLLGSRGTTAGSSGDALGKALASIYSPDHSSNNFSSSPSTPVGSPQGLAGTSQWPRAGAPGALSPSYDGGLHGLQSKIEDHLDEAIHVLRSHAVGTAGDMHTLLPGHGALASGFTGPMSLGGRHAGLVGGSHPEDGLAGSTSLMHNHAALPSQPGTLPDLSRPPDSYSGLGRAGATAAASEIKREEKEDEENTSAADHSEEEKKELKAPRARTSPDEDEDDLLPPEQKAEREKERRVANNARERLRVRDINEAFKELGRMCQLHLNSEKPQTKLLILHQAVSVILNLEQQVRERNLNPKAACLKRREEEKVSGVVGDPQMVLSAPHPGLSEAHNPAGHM
UniProt Q14258, sequence (Q14258 whole entry, looked up): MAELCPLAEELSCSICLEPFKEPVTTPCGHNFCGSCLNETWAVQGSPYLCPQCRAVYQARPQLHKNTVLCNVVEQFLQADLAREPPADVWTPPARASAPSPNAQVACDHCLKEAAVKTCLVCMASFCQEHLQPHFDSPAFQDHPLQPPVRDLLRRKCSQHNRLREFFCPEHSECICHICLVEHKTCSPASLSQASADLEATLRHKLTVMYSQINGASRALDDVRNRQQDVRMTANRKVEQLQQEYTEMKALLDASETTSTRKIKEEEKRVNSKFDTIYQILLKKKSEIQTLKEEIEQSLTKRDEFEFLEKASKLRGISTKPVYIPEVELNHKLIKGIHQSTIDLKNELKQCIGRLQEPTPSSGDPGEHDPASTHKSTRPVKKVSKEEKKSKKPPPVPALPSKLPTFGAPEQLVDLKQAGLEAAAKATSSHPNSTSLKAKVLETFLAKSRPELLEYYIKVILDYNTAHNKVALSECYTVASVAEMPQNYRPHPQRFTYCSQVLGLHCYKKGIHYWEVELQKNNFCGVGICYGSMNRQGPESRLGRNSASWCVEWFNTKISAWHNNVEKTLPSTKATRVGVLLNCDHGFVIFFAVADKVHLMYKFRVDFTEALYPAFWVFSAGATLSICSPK
UniProt Q9NUQ7, sequence (Q9NUQ7 whole entry, looked up): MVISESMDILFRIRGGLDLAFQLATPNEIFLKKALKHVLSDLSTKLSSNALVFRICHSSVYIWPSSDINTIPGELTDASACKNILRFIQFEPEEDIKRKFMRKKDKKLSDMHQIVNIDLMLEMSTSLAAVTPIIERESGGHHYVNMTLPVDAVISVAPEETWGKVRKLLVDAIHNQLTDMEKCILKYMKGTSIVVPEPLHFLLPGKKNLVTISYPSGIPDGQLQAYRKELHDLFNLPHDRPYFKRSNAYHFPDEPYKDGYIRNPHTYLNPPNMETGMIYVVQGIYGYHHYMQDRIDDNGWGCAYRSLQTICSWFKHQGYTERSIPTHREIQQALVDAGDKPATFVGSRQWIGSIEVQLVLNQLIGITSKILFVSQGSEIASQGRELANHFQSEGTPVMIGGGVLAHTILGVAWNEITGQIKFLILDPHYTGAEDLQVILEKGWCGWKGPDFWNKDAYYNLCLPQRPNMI
UniProt Q9UHD2, sequence (Q9UHD2 whole entry, looked up): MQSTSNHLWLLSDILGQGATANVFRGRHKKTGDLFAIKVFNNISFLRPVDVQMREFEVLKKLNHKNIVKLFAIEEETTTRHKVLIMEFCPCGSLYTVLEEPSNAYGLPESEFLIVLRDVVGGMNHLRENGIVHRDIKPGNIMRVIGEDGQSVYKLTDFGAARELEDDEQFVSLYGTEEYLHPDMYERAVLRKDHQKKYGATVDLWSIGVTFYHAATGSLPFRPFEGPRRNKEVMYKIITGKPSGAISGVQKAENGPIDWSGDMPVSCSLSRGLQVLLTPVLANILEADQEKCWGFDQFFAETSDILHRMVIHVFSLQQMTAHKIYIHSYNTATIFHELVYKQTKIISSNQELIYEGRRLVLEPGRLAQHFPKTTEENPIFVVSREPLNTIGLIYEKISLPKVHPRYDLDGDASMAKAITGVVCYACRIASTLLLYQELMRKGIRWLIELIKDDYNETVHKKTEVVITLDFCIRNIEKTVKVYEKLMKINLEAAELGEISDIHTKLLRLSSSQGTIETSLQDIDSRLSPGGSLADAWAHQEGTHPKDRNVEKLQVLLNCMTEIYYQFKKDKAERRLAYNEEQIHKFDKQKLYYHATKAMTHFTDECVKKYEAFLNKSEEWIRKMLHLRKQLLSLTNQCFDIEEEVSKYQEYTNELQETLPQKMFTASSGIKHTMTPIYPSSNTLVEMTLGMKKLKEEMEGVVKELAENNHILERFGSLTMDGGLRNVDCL
UniProt Q12788, sequence (Q12788 whole entry, looked up): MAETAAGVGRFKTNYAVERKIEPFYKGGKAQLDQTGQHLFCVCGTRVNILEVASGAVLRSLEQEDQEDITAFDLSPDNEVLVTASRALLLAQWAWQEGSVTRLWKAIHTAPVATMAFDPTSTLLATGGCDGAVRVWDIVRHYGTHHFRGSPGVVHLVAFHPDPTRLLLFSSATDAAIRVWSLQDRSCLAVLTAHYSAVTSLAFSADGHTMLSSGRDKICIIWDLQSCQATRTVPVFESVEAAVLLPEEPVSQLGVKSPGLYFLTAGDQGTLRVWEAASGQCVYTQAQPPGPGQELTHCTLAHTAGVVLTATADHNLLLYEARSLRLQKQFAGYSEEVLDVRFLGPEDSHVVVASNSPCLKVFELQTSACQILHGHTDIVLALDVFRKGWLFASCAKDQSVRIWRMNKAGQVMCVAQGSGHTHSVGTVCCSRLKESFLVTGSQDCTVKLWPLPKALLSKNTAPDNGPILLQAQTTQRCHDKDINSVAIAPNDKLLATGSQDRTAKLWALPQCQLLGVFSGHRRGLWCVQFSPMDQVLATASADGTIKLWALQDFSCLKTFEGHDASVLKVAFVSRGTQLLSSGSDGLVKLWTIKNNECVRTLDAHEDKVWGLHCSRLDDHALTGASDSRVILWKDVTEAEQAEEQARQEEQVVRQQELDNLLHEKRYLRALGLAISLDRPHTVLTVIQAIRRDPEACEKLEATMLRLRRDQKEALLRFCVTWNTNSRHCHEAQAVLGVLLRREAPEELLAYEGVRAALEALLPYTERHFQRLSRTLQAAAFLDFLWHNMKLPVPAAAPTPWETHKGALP
UniProt Q9Y2W6, sequence (Q9Y2W6 whole entry, looked up): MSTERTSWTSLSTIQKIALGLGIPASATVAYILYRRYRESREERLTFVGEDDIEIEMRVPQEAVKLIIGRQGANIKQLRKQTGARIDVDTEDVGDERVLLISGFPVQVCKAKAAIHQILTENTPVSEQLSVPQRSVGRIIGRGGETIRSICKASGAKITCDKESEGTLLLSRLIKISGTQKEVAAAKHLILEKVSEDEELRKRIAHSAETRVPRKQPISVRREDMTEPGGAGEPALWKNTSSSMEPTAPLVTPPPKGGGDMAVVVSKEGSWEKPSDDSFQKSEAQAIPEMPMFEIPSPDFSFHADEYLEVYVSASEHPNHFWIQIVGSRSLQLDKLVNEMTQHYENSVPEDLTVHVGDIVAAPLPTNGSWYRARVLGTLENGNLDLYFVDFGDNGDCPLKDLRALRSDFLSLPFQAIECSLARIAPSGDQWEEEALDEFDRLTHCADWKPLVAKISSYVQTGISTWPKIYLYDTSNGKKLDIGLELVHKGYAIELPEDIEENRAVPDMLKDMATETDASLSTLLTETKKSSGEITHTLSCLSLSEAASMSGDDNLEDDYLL

Row | Target | log2 fold change [1] | log2 fold change [2] | log2 fold change [3] | log2 fold change [4] | log2 fold change [5]
1 | TUBB (UniProt P07437) | 0.025 | -0.529 (active) | 0.009 | 0.032 | -0.018
2 | TRIM25 (UniProt Q14258) | 0.013 | -0.59 (active) | -0.046 | -0.018 | 0.011
3 | TDRKH (UniProt Q9Y2W6) | -0.031 | -0.223 | 0.024 | -0.052 | 0.056
4 | TRMT10A (UniProt Q8TBZ6) | 0.032 | 0.072 | -0.058 | -0.063 | -0.012
5 | UFSP2 (UniProt Q9NUQ7) | -0.029 | 0.342 (active) | 0.001 | -0.021 | -0.012
6 | TSFM (UniProt P43897) | 0.002 | -0.261 (active) | 0.043 | 0.035 | -0.014
7 | TBK1 (UniProt Q9UHD2) | -0.04 | -0.361 | 0.189 | 0.125 | 0.204
8 | TYMS (UniProt P04818) | -0.02 | -0.231 (active) | 0.009 | -0.005 | 0.031
9 | TBL3 (UniProt Q12788) | 0.015 | -0.263 (active) | -0.011 | -0.001 | -0.023
10 | TNKS (UniProt O95271) | -0.009 | -0.1 | 0.06 | -0.001 | -0.085
11 | TCF3 (UniProt P15923) | -0.007 | -0.141 | -0.031 | 0 | -0.03
12 | TRAPPC12 (UniProt Q8WVT3) | 0.032 | -0.258 (active) | 0.005 | 0.043 | -0.001
13 | TRIP12 isoform 2 (UniProt Q14669) | -0.057 | -0.266 (active) | 0.03 | 0.005 | -0.002
